Source: PubChem BioAssay
The list is not random: actives were taken first. Their share in the collection is about 2.4%.
Pol kappa inh-1 = DNA polymerase kappa (human) inhibition | Q9UBT6 | purified Pol kappa, fluorescent DNA synthesis assay, 10 min | Potency, µM (series often up to 107 µM), actives largely listed as inhibitors | actives 0.53% (n = 400,000) | AID 588579
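Activity was followed as the change in fluorescence between reads at 0 and 10 min after starting the reaction with 50 nM substrate. Beforehand, 10 nM polymerase had been preincubated with compound for 15 min at room temperature.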
POLI inh = DNA polymerase iota (human) inhibition; Q9UNA4; Pol iota fluorescent replication assay, 10 min; Potency, µM (doses to about 115 µM), usual class: inhibitors; actives 1% (n = 390,000)
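Fluorescent replication assay read twice, at 0 min and 10 min after adding 50 nM (final) substrate. Enzyme (10 nM) and compounds were first incubated 15 min at room temperature; enzyme-free buffer wells were negative controls.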
TDP1 inh = inhibitors of human tyrosyl-DNA phosphodiesterase TDP1; Q9NUW8; recombinant TDP1, AlphaScreen DNA substrate cleavage; Potency, µM (titrated, usually from 130 µM), actives largely listed as inhibitors; actives 0.28% (n = 350,000); AID 485290; further: nearly all actives have a fitted effect of over 40% in size
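AlphaScreen read-out: signal falls as enzyme removes the 3' tyrosine-FITC from a 5'-biotinylated DNA oligo (15 nM, 5 min, RT). Enzyme was E. coli-made recombinant Tdp1 at 1 nM, exposed to compound for 15 min beforehand; beads 10 ug/ml, 10 min.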
FEN1 inh = human FEN1 inhibition; Potency, µM (doses to about 114 µM), actives largely listed as inhibitors; P39748; Recombinant FEN1 flap cleavage, fluorescence, 15 min; actives 0.35% (n = 390,000); further: nearly all actives have a fitted effect of over 65% in size
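Potency values derive from four-parameter Hill fits of normalized qHTS data. The reaction used 10 nM FEN1 preincubated 15 min at room temperature with compound, then 50 nM DNA substrate, read at 0 and 15 min.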
Pol beta inh = blocks human DNA polymerase beta activity | Pol beta primer extension/strand displacement, fluorescence kinetic | Potency, µM (doses to about 114 µM), most hits filed as inhibitors | actives 1.3% (n = 340,000) | AID 485314
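Pol beta (10 nM) was preincubated with compound for 15 min at room temperature. The reaction was then started with 50 nM substrate and read immediately and after a further 10 min at room temperature.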
Pol eta inh-1 = blocks human DNA polymerase eta activity | Q9Y253 | recombinant Pol eta, fluorescent DNA replication assay | Potency, µM (doses to about 114 µM), usual class: inhibitors | actives 1.2% (n = 390,000) | AID 588591
Target sequence (Q9Y253 whole entry, looked up): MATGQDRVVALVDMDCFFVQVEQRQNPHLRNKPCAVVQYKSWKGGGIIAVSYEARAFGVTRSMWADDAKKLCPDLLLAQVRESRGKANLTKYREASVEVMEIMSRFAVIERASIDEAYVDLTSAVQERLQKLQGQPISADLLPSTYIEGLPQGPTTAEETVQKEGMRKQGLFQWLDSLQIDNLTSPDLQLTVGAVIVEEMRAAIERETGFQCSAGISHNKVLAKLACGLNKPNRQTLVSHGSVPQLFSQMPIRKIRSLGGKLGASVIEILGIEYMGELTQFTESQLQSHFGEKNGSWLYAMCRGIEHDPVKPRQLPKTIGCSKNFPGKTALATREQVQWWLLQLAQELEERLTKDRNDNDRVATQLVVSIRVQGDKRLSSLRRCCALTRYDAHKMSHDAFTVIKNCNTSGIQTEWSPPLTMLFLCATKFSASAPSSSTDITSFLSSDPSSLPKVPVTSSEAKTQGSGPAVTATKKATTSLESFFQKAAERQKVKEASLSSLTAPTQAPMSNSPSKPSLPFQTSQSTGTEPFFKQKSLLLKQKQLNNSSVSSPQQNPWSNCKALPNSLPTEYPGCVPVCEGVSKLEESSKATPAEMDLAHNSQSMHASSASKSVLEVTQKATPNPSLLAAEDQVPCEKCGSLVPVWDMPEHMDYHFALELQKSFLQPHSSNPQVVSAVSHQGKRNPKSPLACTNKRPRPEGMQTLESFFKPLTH
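Pol eta (10 nM) was preincubated with compounds for 15 min at room temperature, after which fluorescent replication substrate (50 nM final) was added to start the reaction. Fluorescence was read kinetically at 0 and 10 min.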
Pol kappa inh-2 = Pol kappa (human) inhibition, cherry-pick confirmation. shares compounds with Pol eta inh-1. purified Pol-kappa, fluorescent strand-displacement substrate. Potency, µM, most hits filed as inhibitors. actives 76% (n = 920). AID 720501
Pol eta inh-2 = confirmation of human DNA polymerase eta inhibitors; shares compounds with Pol eta inh-1; Pol eta primer extension, TAMRA/BHQ fluorescence, 10 min; Potency, µM, usual class: inhibitors; actives 64% (n = 2,600)
Numbers stand for hits; i = inactive; ? = inconclusive; nt = not tested or not shown; ! = not confirmed by another sample; [ ] = dose if it differs, or a comment. The call rests on the fitted dose curve; in most records, active means well fitted curve in the direction sought with a large enough effect; inconclusive means small, poorly fitted or top-dose-only effect, or another doubt; inactive means no such curve, though single readings can be large; an effect the other way counts as inactive or inconclusive.

SMILES	Pol kappa inh-1	POLI inh	TDP1 inh	FEN1 inh	Pol beta inh	Pol eta inh-1	Pol eta inh-2	others
CCc1ccc(NS(=O)(=O)c2ccc3[nH]cc(C(=O)N(C)Cc4ccco4)c(=O)c3c2)cc1	i	?	nt	i	45µM!	89µM	?
COc1ccccc1C(CNC(=O)c1ccc(NS(=O)(=O)c2ccc(C(C)=O)cc2)cc1)N1CCCC1 (stereo not given)	?	32µM	nt	i	nt	16µM	?
C#CCN1C(=O)S/C(=C\c2ccc(-c3ccc(Cl)c(C(=O)O)c3)o2)C1=O	35.5µM	?	nt	?	?	14.1µM	?
Cc1ccc2nsnc2c1S(=O)(=O)Nc1cccc2cccnc12	nt	nt	i	nt	nt	nt	nt
O=C1C=CC(=O)N1c1cccc2cccnc12	89µM	?	nt	i	nt	28µM	76	Pol kappa inh-2=?
C/C=C/C=C/C(=O)N1CC2(CC(c3cccc(NC(=O)CCCCC)c3)=NO2)C[C@H]1C(N)=O (stereo not given in full)	i	?	i	i	i	?	nt
O=C(c1cccc(F)c1)N1CCC[C@@]2(CCN(C(c3ccccc3)c3ccccc3)C2)C1	i	nt	nt	nt	nt	nt	nt
COc1cc(/C=C2/SC(=Nc3ccc(O)cc3)NC2=O)cc(OC)c1O	i	?	i	i	i	i	nt
CC(C)NC(=O)NC(=O)COC(=O)c1cccc(OC(F)F)c1	i	i	i	i	i	i	nt
O=C(COC(=O)c1cccc2ccccc12)Nc1ncc(C(F)(F)F)cc1Cl	i	i	i	i	i	i	nt
CC(=O)OCC1=C(C(=O)O)N2C(=O)C(NC(=O)COc3ccc(F)cc3)C2SC1 (stereo not given)	22µM	5.6µM	i	i	nt	8.9µM	27
COc1cc(/C=C2/C(=O)c3cccc([N+](=O)[O-])c3C2=O)c(Br)cc1O	i	25µM	i	?	40µM	25µM	48
CCOc1ccc(-c2ccc(/C=C3/C(=N)N4C(C)=CSC4=NC3=O)o2)c([N+](=O)[O-])c1	?	40µM	i	i	35µM	14µM	?
O=C(O)COc1ccccc1/C=C1\SC(=S)N(NC(=O)c2ccccc2O)C1=O	32µM	7.1µM	i	?	nt	32µM	?	Pol kappa inh-2=7.5
O=c1[nH][nH]c2cc(=O)n(-c3ccc(Cl)cc3)nc12	79.4µM	?	i	i	?	?	?	Pol kappa inh-2=16.8
CCn1c(CSc2ncn[nH]2)nc2cc(C(=O)O)ccc21	i	i	i	i	i	i	nt
O=C(O)c1ccc2c(c1)C(=O)N(c1cccc(C(=O)/C=C/c3ccccc3)c1)C2=O	i	?	i	?	i	31.6µM	60.1
c1cnc2c(c1)ccc1cccnc12	i	i	i	?	i	i	nt
Cc1ccc2oc(=O)c3cc(C(=O)NCCCN4CCN(C)CC4)sc3c2c1	i	i	i	?	i	i	nt
COc1ccc(-c2ccc(CN3C(C)C(=O)N(Cc4cn(CCC5OCCO5)nn4)CCS3(=O)=O)cc2)cn1 (stereo not given)	nt	nt	nt	nt	nt	i	nt
O=C(O)/C=C/c1ccc(S(=O)(=O)Nc2ccc3[nH]c(=O)[nH]c3c2)cc1	i	?	i	i	i	25µM	?
CCc1cc(C(=O)/C=C/c2cc3c(cc2C)OCCO3)c(O)cc1O	i	i	nt	i	nt	nt	nt
O=C(/C=C/c1ccco1)NC(=S)Nc1ccccc1O	?	?	i	i	22.4µM	i	?
CCN(CC)/[N+]([O-])=N/Oc1ccc([N+](=O)[O-])cc1[N+](=O)[O-]	i	i	nt	i	nt	nt	nt
COc1cc(F)c(S(=O)(=O)N2CCN(S(=O)(=O)c3ccc4c(c3)OCCO4)CC2)c(F)c1	nt	nt	i	nt	nt	nt	nt
SMILES	Pol kappa inh-1	POLI inh	TDP1 inh	FEN1 inh	Pol beta inh	Pol eta inh-1	Pol eta inh-2	others
O=C(O)CC(C(=O)O)c1ccc(OCCCCOc2ccc(C(CC(=O)O)C(=O)O)cc2)cc1 (stereo not given)	79µM	79µM	28µM	i	?	18µM	9.5	Pol kappa inh-2=9.5
COc1cc(CCc2ccccc2)c(C(=O)O)c(O)c1C/C=C(/C)CCC=C(C)C	79µM	?	i	?	nt	32µM	85	Pol kappa inh-2=?
O=C(/C=C/c1ccco1)Nc1sc2c(c1C(=O)O)CCC2	?	?	nt	i	i	79µM	?
CCOc1ccc(NS(=O)(=O)c2ccc3[nH]cc(C(=O)NCc4ccco4)c(=O)c3c2)cc1	i	?	?	i	22µM	79µM	nt	Pol kappa inh-2=?
O=C1CC(c2ccccc2)=NN1c1ccccc1	i	i	nt	i	nt	i	nt
O=C(Nc1nnc(C2CC2)s1)C1CC(=O)N(c2ccc3c(c2)OCCO3)C1 (stereo not given)	?	45µM	nt	i	?	20µM	?
CCc1ccc(NS(=O)(=O)c2ccc3[nH]cc(C(=O)NC4CCCC4)c(=O)c3c2)cc1	?	89µM	?	i	50µM	?	nt	Pol kappa inh-2=?
COc1ccc(CN=Cc2c(C(=O)O)[nH]c3ccccc23)cc1	i	i	i	i	i	i	nt
COC(=O)C(C)N1C(=O)S/C(=C\c2ccc(-c3ccc(C(=O)O)cc3C)o2)C1=O (stereo not given)	32µM	?	nt	?	40µM	10µM	43
COc1cccc(NC(=S)NC(=O)/C=C/c2ccco2)c1	?	28µM	i	i	40µM	45µM	48	Pol kappa inh-2=17
C/C(=N/NC(=O)Cc1cc(=O)[nH][nH]1)c1ccc([N+](=O)[O-])cc1	i	i	i	i	i	i	nt
Cc1ccc2occ(C3NC(C(=O)O)CS3)c(=O)c2c1 (stereo not given)	i	i	i	i	i	i	nt
CC(=O)OCC1=C(C(=O)O)N2C(=O)C(NC(=O)CC(C)c3ccccc3)C2SC1 (stereo not given)	i	?	i	i	nt	22µM	?	Pol kappa inh-2=?
COc1ccc(N=c2nc(-c3ccccc3)n(-c3ccc(C)cc3)s2)cc1	i	i	nt	i	nt	nt	nt
O=C1/C(=C/c2ccco2)Cc2ccccc21	?	?	i	i	?	i	nt
Oc1ccc(/C=N/n2c(COc3ccccc3)n[nH]c2=S)cc1O	20µM	6.3µM	nt	i	6.3µM	?	17
O=C(/C=C/c1ccco1)Nc1cccc(NC(=O)/C=C/c2ccco2)n1	i	35µM	nt	i	25µM	20µM	?
COc1ccc(/C=C/C(=O)c2cc(C(=O)/C=C/c3ccc(OC)cc3)c(O)cc2O)cc1	i	i	nt	i	nt	nt	nt
